Laboratory results: PubChem BioAssay AID1159580 (chemical genetic matrix, 2015)
Among all 5,500 compounds or so, about 2,000 (36%) were called active. Not shown: some 18% with an inconclusive outcome. No stated cut-off is given here; in the data, active means normalized growth mostly below about 0.91 (no sharp cut-off); inconclusive means no clear call, values can overlap the other calls; inactive means mostly above about 0.92. The list shows a part of the results.

Assay: chemical genetic growth profiling, strain panel (AID 1159580);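 further: tested at 20 µM; growth read once vehicle control cultures reached saturation at 30 °C; 1 = growth at the plate median or of vehicle wells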
Conditions: growth OD

Measured: normalized growth

N[C@@H](Cc1ccc(N(CCCl)CCCl)cc1)C(=O)O
inactive: S. cerevisiae deletion strains, locus YJR075W, strain HOC1, stronger effect = lower value 0.986 | S. cerevisiae deletion strains, locus YKL009W, strain mrt4, stronger effect = lower value 0.961 | S. cerevisiae deletion strains, locus YKL068W, stronger effect = lower value 0.971 | S. cerevisiae deletion strains, locus YKL085W, strain MDH1 (second series), stronger effect = lower value 0.991 | S. cerevisiae deletion strains, locus YKL085W, strain MDH1, stronger effect = lower value 0.991 | S. cerevisiae deletion strains, locus YKL160W, strain elf1, stronger effect = lower value 0.968 | S. cerevisiae deletion strains, locus YKL190W, strain CNB1, stronger effect = lower value 0.98 | S. cerevisiae deletion strains, locus YKR001C, strain vps1, stronger effect = lower value 0.961 | S. cerevisiae deletion strains, locus YKR026C, strain gcn3, stronger effect = lower value 0.979 | S. cerevisiae deletion strains, locus YKR091W, strain srl3, stronger effect = lower value 0.975 | S. cerevisiae deletion strains, locus YLL001W, strain dnm1, stronger effect = lower value 0.929 | S. cerevisiae deletion strains, locus YLL026W, stronger effect = lower value 0.989 | S. cerevisiae deletion strains, locus YLL041C, strain sdh2, stronger effect = lower value 0.982 | S. cerevisiae deletion strains, locus YLR027C, strain aat2, stronger effect = lower value 0.995 | S. cerevisiae deletion strains, locus YLR039C, strain RIC1, stronger effect = lower value 0.96 | S. cerevisiae deletion strains, locus YLR058C, strain SHM2, stronger effect = lower value 0.968 | S. cerevisiae deletion strains, locus YLR102C, strain apc9, stronger effect = lower value 0.981 | S. cerevisiae deletion strains, locus YLR113W, strain HOG1, stronger effect = lower value 1.03 | S. cerevisiae deletion strains, locus YLR221C, strain rsa3, stronger effect = lower value 0.958 | S. cerevisiae deletion strains, locus YLR258W, strain gsy2, stronger effect = lower value 0.983 | S. cerevisiae deletion strains, locus YLR262C, strain YPT6 (second series), stronger effect = lower value 0.979 | S. cerevisiae deletion strains, locus YLR262C, strain YPT6, stronger effect = lower value 0.898 | S. cerevisiae deletion strains, locus YLR268W, strain sec22, stronger effect = lower value 0.967 | S. cerevisiae deletion strains, locus YLR320W, strain mms22, stronger effect = lower value 0.97 | S. cerevisiae deletion strains, locus YLR330W, strain CHS5, stronger effect = lower value 0.986 | S. cerevisiae deletion strains, locus YLR342W, strain FKS1 (second series), stronger effect = lower value 0.983 | S. cerevisiae deletion strains, locus YLR342W, strain FKS1, stronger effect = lower value 0.978 | S. cerevisiae deletion strains, locus YLR357W, strain rsc2, stronger effect = lower value 0.954 | S. cerevisiae deletion strains, locus YLR370C, strain arc18, stronger effect = lower value 0.978 | S. cerevisiae deletion strains, locus YLR371W, strain rom2, stronger effect = lower value 0.978 | S. cerevisiae deletion strains, locus YLR384C, strain iki3, stronger effect = lower value 0.985 | S. cerevisiae deletion strains, locus YLR418C, strain cdc73, stronger effect = lower value 0.976 | S. cerevisiae deletion strains, locus YML016C, strain PPZ1, stronger effect = lower value 0.982 | S. cerevisiae deletion strains, locus YML032C, strain rad52, stronger effect = lower value 0.979 | S. cerevisiae deletion strains, locus YML120C, strain ndi1, stronger effect = lower value 0.952 | S. cerevisiae deletion strains, locus YML124C, strain tub3, stronger effect = lower value 0.987 | S. cerevisiae deletion strains, locus YMR058W, strain fet3, stronger effect = lower value 0.983 | S. cerevisiae deletion strains, locus YMR078C, strain ctf18, stronger effect = lower value 0.961 | S. cerevisiae deletion strains, locus YMR125W, strain sto1, stronger effect = lower value 0.97 | S. cerevisiae deletion strains, locus YMR129W, stronger effect = lower value 0.981 | S. cerevisiae deletion strains, locus YMR205C, strain PFK2, stronger effect = lower value 0.974 | S. cerevisiae deletion strains, locus YMR223W, strain ubp8, stronger effect = lower value 0.987 | S. cerevisiae deletion strains, locus YMR231W, strain pep5, stronger effect = lower value 0.987 | S. cerevisiae deletion strains, locus YMR263W, strain SAP30, stronger effect = lower value 0.982 | S. cerevisiae deletion strains, locus YMR307W, strain GAS1, stronger effect = lower value 0.915 | S. cerevisiae deletion strains, locus YNL067W, strain RPL9B, stronger effect = lower value 0.984 | S. cerevisiae deletion strains, locus YNL071W, strain lat1, stronger effect = lower value 0.932 | S. cerevisiae deletion strains, locus YNL128W, strain TEP1, stronger effect = lower value 0.982 | S. cerevisiae deletion strains, locus YNL153C, strain GIM3, stronger effect = lower value 0.976 | S. cerevisiae deletion strains, locus YNL183C, strain NPR1, stronger effect = lower value 0.966 | S. cerevisiae deletion strains, locus YNL209W, strain ssb2, stronger effect = lower value 0.983 | S. cerevisiae deletion strains, locus YNL233W, strain BNI4, stronger effect = lower value 0.994 | S. cerevisiae deletion strains, locus YNL248C, strain rpa49, stronger effect = lower value 0.978 | S. cerevisiae deletion strains, locus YNL250W, strain rad50, stronger effect = lower value 0.969 | S. cerevisiae deletion strains, locus YNL271C, strain bni1, stronger effect = lower value 0.979 | S. cerevisiae deletion strains, locus YNL298W, strain CLA4, stronger effect = lower value 0.979 | S. cerevisiae deletion strains, locus YNL307C, strain MCK1, stronger effect = lower value 0.985 | S. cerevisiae deletion strains, locus YNL322C, strain KRE1 (second series), stronger effect = lower value 0.989 | S. cerevisiae deletion strains, locus YNL322C, strain KRE1, stronger effect = lower value 0.982 | S. cerevisiae deletion strains, locus YNR049C, strain mso1, stronger effect = lower value 0.977 | S. cerevisiae deletion strains, locus YNR052C, strain pop2, stronger effect = lower value 0.974 | S. cerevisiae deletion strains, locus YOL006C, strain TOP1, stronger effect = lower value 0.954 | S. cerevisiae deletion strains, locus YOL012C, strain htz1 0.837 | S. cerevisiae deletion strains, locus YOL147C, strain pex11, stronger effect = lower value 0.986 | S. cerevisiae deletion strains, locus YOR001W, strain rrp6, stronger effect = lower value 0.988 | S. cerevisiae deletion strains, locus YOR061W, strain CKA2, stronger effect = lower value 0.962 | S. cerevisiae deletion strains, locus YOR069W, strain VPS5, stronger effect = lower value 0.998 | S. cerevisiae deletion strains, locus YOR070C, strain gyp1, stronger effect = lower value 0.979 | S. cerevisiae deletion strains, locus YOR080W, strain dia2, stronger effect = lower value 0.995 | S. cerevisiae deletion strains, locus YOR083W, strain WHI5, stronger effect = lower value 0.963 | S. cerevisiae deletion strains, locus YOR106W, strain vam3, stronger effect = lower value 0.996 | S. cerevisiae deletion strains, locus YOR136W, strain idh2, stronger effect = lower value 0.989 | S. cerevisiae deletion strains, locus YOR144C, strain elg1, stronger effect = lower value 0.99 | S. cerevisiae deletion strains, locus YOR184W, strain ser1, stronger effect = lower value 0.96 | S. cerevisiae deletion strains, locus YOR231W, strain MKK1, stronger effect = lower value 1.01 | S. cerevisiae deletion strains, locus YOR265W, strain rbl2, stronger effect = lower value 0.989 | S. cerevisiae deletion strains, locus YOR270C, strain vph1, stronger effect = lower value 0.981 | S. cerevisiae deletion strains, locus YOR290C, strain snf2, stronger effect = lower value 0.909 | S. cerevisiae deletion strains, locus YOR316C, strain cot1, stronger effect = lower value 0.97 | S. cerevisiae deletion strains, locus YPL051W, strain arl3, stronger effect = lower value 0.974 | S. cerevisiae deletion strains, locus YPL055C, strain LGE1, stronger effect = lower value 0.963 | S. cerevisiae deletion strains, locus YPL078C, strain atp4, stronger effect = lower value 0.974 | S. cerevisiae deletion strains, locus YPL106C, strain sse1, stronger effect = lower value 0.976 | S. cerevisiae deletion strains, locus YPL240C, strain hsp82, stronger effect = lower value 0.989 | S. cerevisiae deletion strains, locus YPL241C, strain CIN2, stronger effect = lower value 1.04 | S. cerevisiae deletion strains, locus YPL256C, strain CLN2, stronger effect = lower value 1.02 | S. cerevisiae deletion strains, locus YPR119W, strain clb2, stronger effect = lower value 0.991 | S. cerevisiae deletion strains, locus YPR141C, strain kar3, stronger effect = lower value 0.961 | S. cerevisiae deletion strains, locus YPR163C, strain tif3, stronger effect = lower value 0.984 | S. cerevisiae deletion strains, locus YPR167C, strain met16, stronger effect = lower value 0.972 | S. cerevisiae deletion strains, strain wtn01, stronger effect = lower value 0.982 | S. cerevisiae strains, strain wild type, stronger effect = lower value 0.983
